Eight compounds from PubChem BioAssay (NCATS) can be followed below.

A short description of test [1]: S16 Schwann cell PMP22 intronic element beta-lactamase assay (AID 624044; calls by dose curve; note: nearly all actives have a fitted effect of over 15% in size). To be noted: S16 rat Schwann cells, PMP22 element beta-lactamase FRET, 24 h; ratio activity, negative = inhibition: at 38.3 µM (top of the series). The method in brief:
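Beta-lactamase reporter under a PMP22 intronic regulatory element in stable S16 rat Schwann cells; 24 h compound exposure. 460 nm blue signal normalized between DMSO (0%) and potassium clavulanate, with 535 nm FRET tracking viability; curves classed by r2 and response.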

The subject of the next test is AA1029. Briefly: qHTS profiling for inhibitors of Plasmodium falciparum proliferation (AID 504749). Note: nearly all actives have a fitted effect of over 60% in size. To be noted: P. falciparum in erythrocytes, SYBR Green DNA, 72 h; series mostly up to 28.7 µM. The method in brief:
(§1)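 SYBR Green fluorescence of parasite DNA, read after lysis and overnight dark incubation, measured growth over 72 h in erythrocyte culture at 0.3% parasitemia and 2.5% hematocrit. Data normalised to DMSO and 0.29 uM artemisinin, with plate-drift correction.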

The test system of a further test is AS120. Described as above. To be noted: P. falciparum in erythrocytes, SYBR Green DNA, 72 h; series mostly up to 28.7 µM. The method in brief:
as §1

The subject of the next test is ATS189. The test is described as above. To be noted: P. falciparum in erythrocytes, SYBR Green DNA, 72 h; series mostly up to 28.7 µM. The method in brief:
as §1

The next test has as its system C2A. Described as above. Conditions: P. falciparum in erythrocytes, SYBR Green DNA, 72 h; series mostly up to 28.7 µM. The method in brief:
as §1

In a further test the test system is CP194. Described as above. Conditions: P. falciparum in erythrocytes, SYBR Green DNA, 72 h; series mostly up to 28.7 µM. Put shortly: as §1
The test system of a further test is CP201. The description is as above. To be noted: P. falciparum in erythrocytes, SYBR Green DNA, 72 h; series mostly up to 28.7 µM. Put shortly:
as §1

In another test the test system is CP203. Described as above. Conditions: P. falciparum in erythrocytes, SYBR Green DNA, 72 h; series mostly up to 28.7 µM. The method in brief: as §1
The subject of a further test is CP217. The test is described as above. To be noted: P. falciparum in erythrocytes, SYBR Green DNA, 72 h; series mostly up to 28.7 µM. The method in brief:
as §1

The next test concerns CP237. The test is described as above. To be noted: P. falciparum in erythrocytes, SYBR Green DNA, 72 h; series mostly up to 28.7 µM. Put shortly:
as §1

The next test has as its system CP250. The test is described as above. Conditions: P. falciparum in erythrocytes, SYBR Green DNA, 72 h; series mostly up to 28.7 µM. The method in brief: as §1
In another test the test system is CP256. Described as above. To be noted: P. falciparum in erythrocytes, SYBR Green DNA, 72 h; series mostly up to 28.7 µM. Put shortly: as §1
A further test relates to CP268. The description is as above. Conditions: P. falciparum in erythrocytes, SYBR Green DNA, 72 h; series mostly up to 28.7 µM. The method in brief: as §1
The next test deals with CP297. The description is as above. Conditions: P. falciparum in erythrocytes, SYBR Green DNA, 72 h; series mostly up to 28.7 µM. Put shortly: as §1
Another test concerns CP305. Described as above. To be noted: P. falciparum in erythrocytes, SYBR Green DNA, 72 h; series mostly up to 28.7 µM. The method in brief:
as §1

For another test, the system named is CP325. The description is as above. Conditions: P. falciparum in erythrocytes, SYBR Green DNA, 72 h; series mostly up to 28.7 µM. The method in brief:
as §1

Another test concerns HB3. The description is as above. To be noted: P. falciparum in erythrocytes, SYBR Green DNA, 72 h; series mostly up to 28.7 µM. Put shortly:
as §1

For a further test, the system named is PC15. The description is as above. To be noted: P. falciparum in erythrocytes, SYBR Green DNA, 72 h; series mostly up to 28.7 µM. The method in brief: as §1
Another test has as its system PC49. The description is as above. Conditions: P. falciparum in erythrocytes, SYBR Green DNA, 72 h; series mostly up to 28.7 µM. Put shortly: as §1
Another test has as its system TAB109. Described as above. To be noted: P. falciparum in erythrocytes, SYBR Green DNA, 72 h; series mostly up to 28.7 µM. Put shortly:
as §1

Results filed as inconclusive are left out. Values without a mark were called inactive. Calls of active or inactive are those of the source. Unless noted, calls come from the whole dose curve; as a rule, active = well fitted inhibition curve with a large enough effect; inconclusive = small, poorly fitted or top-dose-only effect; inactive = flat fitted curve, though single readings scatter.
Potency is the fitted concentration of half-maximal effect.

Take `Nc1nc(Cl)nc2c1ncn2[C@@H]1O[C@H](CO)[C@H](O)C1F` (stereo partly drawn): the Potency in [1] was 8.91 µM (active). Also, the Potency result in the test on AA1029, in the test with AS120, in the test with ATS189, with C2A, with CP194 and in the test on CP201 was “inactive” in each case. Moreover, the Potency entry in the test with CP203, in the test with CP217, in the test with CP237, in the test with CP250, in the test on CP256 and with CP268 was “inactive” throughout. For the same compound, the Potency result in the test on CP297, with CP305, with CP325, in the test on HB3, in the test on PC15 and in the test with PC49 was “inactive” throughout. In addition, the Potency entry with TAB109 was “inactive”.

As to `CC(=O)O[C@]1(C(C)=O)CCC2C3CCC4=CC(=O)CCC4(C)C3(F)C(O)CC21C` (stereo partly drawn), the Potency entry (in test [1]; in the test on AA1029; in the test on AS120; in the test with ATS189; with C2A; in the test with CP194) was “inactive” in each case. The Potency entry in the test on CP201, in the test on CP203, with CP217, in the test with CP237, in the test on CP250 and in the test with CP256 was “inactive” in each case. For the same compound, the Potency entry with CP268, in the test on CP297, in the test on CP305, in the test with CP325, with HB3 and with PC15 was “inactive” each time. For the same compound, the Potency result in the test on PC49 and with TAB109 was “inactive” each time.

Turning to `C=C1C(n2cnc3c(=O)[nH]c(N)nc32)C[C@H](O)[C@H]1CO` (stereo partly drawn), the Potency entry (in test [1]; in the test on AA1029; with AS120; in the test with ATS189; in the test on C2A; with CP194) was “inactive” throughout. The Potency result with CP201, in the test on CP217, with CP237, in the test with CP297 and in the test with HB3 was “inactive” each time.

In the case of `Cn1cc(C(=O)[C@@H]2CCc3[nH]cnc3C2)c2ccccc21`, the Potency entry (in test [1]; in the test on AA1029; in the test on AS120; with ATS189; in the test on C2A; with CP194) was “inactive” each time. Besides, the Potency entry in the test on CP201, in the test on CP203, with CP217, in the test on CP237, in the test with CP250 and in the test with CP256 was “inactive” each time. The Potency entry with CP268, with CP297, in the test with CP305, in the test with CP325, with HB3 and in the test on PC15 was “inactive” throughout. Moreover, the Potency entry with PC49 and in the test with TAB109 was “inactive” in each case.

For `CC1(C)O[C@@H]2C[C@H]3[C@@H]4CCC5=CC(=O)C=C[C@]5(C)[C@H]4C(O)C[C@]3(C)[C@]2(C(=O)CO)O1` (stereo partly drawn), the Potency entry (in [1]; in the test on ATS189; with C2A; in the test with CP194; in the test with CP201; in the test on CP203) was “inactive” throughout. The Potency entry in the test with CP217, in the test with CP250, in the test with CP256, in the test with CP268, in the test on CP297 and with CP305 was “inactive” throughout. Further, the Potency entry in the test on CP325, in the test on HB3, in the test with PC15 and in the test on TAB109 was “inactive” throughout.

Consider `CCC1OC(=O)C[C@@H](O)[C@H](C)[C@@H](OC2OC(C)CC(N(C)C)C2O)[C@@H](CC=O)C[C@@H](C)C(=O)/C=C/[C@]2(C)OC2C1C` (stereo partly drawn), for which the Potency result (in test [1]; in the test with PC15) was “inactive” throughout. Further, the Potency was 5.01 µM (active) in the test with CP237, 2.24 µM (active) in the test on CP256, 2.13 µM (active) in the test on CP297 and 0.794 µM (active) in the test on TAB109.

For the compound `CC[C@H]1OC(=O)[C@H](C)C(=O)[C@H](C)[C@@H](OC2O[C@H](C)C[C@H](N(C)C)[C@@H]2O)[C@@](C)(OC)C[C@@H](C)C(=O)[C@@H](C)C2N(CCCCn3cnc(-c4cccnc4)c3)C(=O)O[C@@]21C` (stereo partly drawn), the Potency result (in [1]; with C2A; with CP194; in the test on CP201; with CP203; with CP250) was “inactive” throughout. Further, the Potency result in the test on CP256, in the test with CP268, in the test on CP305, with CP325, in the test on PC15 and in the test with PC49 was “inactive” each time.

Take `O=C(NC(CO)C(O)c1ccc([N+](=O)[O-])cc1)C(Cl)Cl` (stereo not drawn): the Potency result (in [1]; in the test with CP194; in the test on CP201; in the test with CP203; with PC15; in the test with PC49) was “inactive” each time. In addition, the Potency with CP256 is 11.2 µM (active); in the test with CP325, 6.01 µM (active).
